Each structure is given as a SMILES string.

This assay has as its system Vero E6 infected with SARS-CoV-2. Nature of the assay: morphology score (similarity to uninfected cells); higher = more like uninfected cells. The settings on record: 24 h.
For the compound `C[N+]1(CCCCC[N+]2(C)CCCC2)CCCC1` [pentolinium] (10 µM), the morphology score was -0.0223. With `Oc1ccc(Cl)cc1Cc1cc(Cl)ccc1O` [dichlorophen] (10 µM), the morphology score was determined as 0.14. Then `CC(=O)Nc1nc2c(Oc3cc(-c4ccc(C(F)(F)F)cc4)ncn3)cccc2s1` (10 µM), with 0.163; and `Cc1[nH]c(/C=C2\C(=O)Nc3ccccc32)c(C)c1CCC(=O)O` [orantinib] (10 µM), with 0.123; and `CCOc1ccc2nc(S(N)(=O)=O)sc2c1` [ethoxzolamide] (10 µM), with 0.205. Consider `CNC1CC(c2ccc(Cl)c(Cl)c2)c2ccccc21` (stereo not given) [indatraline] (10 µM), for which the morphology score is -0.112. Turning to `Cc1[nH]c2ccc(Cl)cc2c1C1=CCNCC1` (10 µM), the morphology score was 0.432. `C=C[C@@]1(C)CC(=O)[C@]2(O)[C@@]3(C)[C@@H](O)CCC(C)(C)[C@@H]3[C@H](OC(=O)CCN(C)C)[C@H](OC(C)=O)[C@@]2(C)O1` [colforsin-daproate] (0.833333 µM) gave a morphology score of 0.5. With `NC[C@H]1O[C@H](O[C@H]2[C@H](O[C@@H]3O[C@H](CO)[C@@H](O)[C@H]3O)[C@@H](O)[C@H](N)C[C@@H]2N)[C@H](N)[C@@H](O)[C@@H]1O` [ribostamycin-sulfate] (10 µM), the morphology score was found to be 0.199. `Cc1nc(NC(=O)N2CCC[C@H]2C(N)=O)sc1-c1ccnc(C(C)(C)C(F)(F)F)c1` [alpelisib] (10 µM) gave a morphology score of 0.0577. For the compound `CCCCOc1ccc(OCCCN2CCOCC2)cc1` [pramoxine] (10 µM), the morphology score is -0.0144. In turn, `NCCC(O)(P(=O)(O)O)P(=O)(O)O` [pamidronate] (10 µM) had a morphology score of 0.09.

On to `O=C(CC12CC3CC(CC(C3)C1)C2)Nc1cccc2nc(NCCNCCO)ccc12` (10 µM), for which the morphology score was -0.132. `CN1C(=O)COc2c(C(=O)NC3CN4CCC3CC4)cc(Cl)cc21` (stereo not given) [azasetron] (10 µM) showed a morphology score of 0.143. For `Cc1ccc(C)c(Oc2ccncc2C(=O)N2CCN(C3CC3)c3ccccc32)c1` (10 µM), the morphology score worked out at 0.133. Turning to `NCCCC[C@H](NC(=O)[C@@H]1CCCN1C(=O)[C@@H]1CSSC[C@H](NC(=O)CNC(=O)CNC(=O)CN)C(=O)N[C@@H](Cc2ccc(O)cc2)C(=O)N[C@@H](Cc2ccccc2)C(=O)N[C@@H](CCC(N)=O)C(=O)N[C@@H](CC(N)=O)C(=O)N1)C(=O)NCC(N)=O` [terlipressin] (10 µM), the morphology score was found to be 0.0361.

For the compound `[N-]=[N+]=CC(=O)CC[C@H](N)C(=O)O` [6-diazo-5-oxo-L-norleucine] (10 µM), the morphology score came to 0.196. Take `CCCCC1C(=O)N(c2ccccc2)N(c2ccccc2)C1=O` [phenylbutazone] (10 µM): the morphology score was 0.209. Then `COc1ccc(NS(=O)(=O)c2sc3ccc(Cl)cc3c2C)cc1N1CCNCC1` (10 µM), with 0.192; and `C=Cc1cc(O)cc2nc(-c3ccc(O)c(F)c3)oc12` [prinaberel] (10 µM), with 0.143; and `CNC(=O)CN1CCC(Oc2cc3c(Nc4cccc(Cl)c4F)ncnc3cc2OC)CC1` (0.833333 µM), with -0.193. In the case of `CC(=O)Nc1ccc(CC(=O)O)cc1` [actarit] (10 µM), the morphology score turned out to be 0.181. `CO/N=C(\C(=O)N[C@@H]1C(=O)N2C(C(=O)OCOC(=O)C(C)(C)C)=C(/C=C\c3scnc3C)CS[C@H]12)c1csc(N)n1` [cefditoren-pivoxil] (10 µM) had a morphology score of 0.149. For `OC[C@H]1O[C@@H](c2ccc(Cl)c(Cc3ccc(O[C@H]4CCOC4)cc3)c2)[C@H](O)[C@@H](O)[C@@H]1O` [empagliflozin] (10 µM), the morphology score is -0.159. As to `NCC[C@H](O)C(=O)N[C@@H]1C[C@H](N)[C@@H](O[C@H]2O[C@H](CN)[C@@H](O)[C@H](O)[C@H]2O)[C@H](O)[C@H]1O[C@H]1O[C@H](CO)[C@@H](O)[C@H](N)[C@H]1O` [amikacin] (10 µM), the morphology score was -0.122.

Compound `COCCOc1cnc2ccn([C@H](C)c3nnc4c(F)cc(-c5cnn(C)c5)cn34)c(=O)c2c1` (10 µM) had a morphology score of 0.0816.

`COCCCOc1ccnc(C[S+]([O-])c2nc3ccccc3[nH]2)c1C` (stereo not given) [rabeprazole] (10 µM) gave a morphology score of 0.00912. As for `CCCCC(=O)N(Cc1ccc(-c2ccccc2-c2nnn[nH]2)cc1)[C@H](C(=O)O)C(C)C` [valsartan] (10 µM), the morphology score amounted to 0.00713.

Compound `CCC(=O)O[C@]1(C(=O)CCl)[C@@H](C)C[C@H]2[C@@H]3C[C@H](F)C4=CC(=O)C=C[C@]4(C)[C@@]3(F)[C@@H](O)C[C@@]21C` [halobetasol-propionate] (10 µM) showed a morphology score of 0.0989. The compound `CCN(CC)CCOC(=O)C1(c2ccc([N+](=O)[O-])cc2)CCCC1` [nitrocaramiphen] (10 µM) registered a morphology score of 0.137.

Turning to `CSc1ccccc1OCC(O)CNC(C)C` (stereo not given) [tiprenolol] (10 µM), the morphology score is -0.224.

Compound `Cc1ccc(NC2=CC(=O)c3sc(C)nc3C2=O)cc1` [ryuvidine] (0.833333 µM) returned a morphology score of 0.165. `CNC(=O)c1ccc(N2C(=S)N(c3cnc(C#N)c(C(F)(F)F)c3)C(=O)C23CCC3)cc1F` [apalutamide] (10 µM): the morphology score was found to be 0.0169.

For `NC(=O)NCCN1CCN(c2cccc(C(F)(F)F)c2)CC1` [fluprazine] (10 µM), the morphology score came to 0.0715.

As to `C1CCC(NC2CCCCC2)CC1` [dicyclohexylamine] (10 µM), the morphology score was -0.191. In the case of `CC(C)(C)N1CCC(c2ccccc2)(c2ccccc2)CC1` [budipine] (10 µM) it was 0.395; in that of `CC(C)(c1ccc(O)cc1)c1ccc(O)cc1` [bisphenol-A] (10 µM), 0.0642; in that of `CNCCCOc1cc(F)c(-c2c(Cl)nc3ncnn3c2N[C@@H](C)C(F)(F)F)c(F)c1` [cevipabulin] (10 µM), -0.0738.

In turn, `CC(C)(C)c1ccc(CN2CCN(C(c3ccccc3)c3ccc(Cl)cc3)CC2)cc1` (stereo not given) [buclizine] (10 µM) came in with a morphology score of 0.307. In turn, `CC[C@H](/C=C/[C@@H](C)[C@H]1CC[C@H]2[C@@H]3CC=C4C[C@@H](O)CC[C@]4(C)[C@H]3CC[C@]12C)C(C)C` [Stigmasterol (Stigmasterin)] (10 µM) registered a morphology score of 0.0238.

For the origin of these results see the supplement of paper PMC13380429.
